# According to ChEMBL document CHEMBL1201862, “PubChem BioAssay data set” (2004):
# In all, about 400,000 compounds went through this assay and about 2,100 (0.53%) were called active. Inconclusive results (about 14%) are left out. How the calls were made is not given here. Many of the other results were omitted from the sample, so actives are more common in it than they were.
# Biological target: Ataxin-2 (Homo sapiens) (UniProt Q99700)
# Assay: qHTS for Inhibitors of ATXN expression.
# Format: functional
# Ataxin-2 (Homo sapiens), sequence (Q99700 whole entry): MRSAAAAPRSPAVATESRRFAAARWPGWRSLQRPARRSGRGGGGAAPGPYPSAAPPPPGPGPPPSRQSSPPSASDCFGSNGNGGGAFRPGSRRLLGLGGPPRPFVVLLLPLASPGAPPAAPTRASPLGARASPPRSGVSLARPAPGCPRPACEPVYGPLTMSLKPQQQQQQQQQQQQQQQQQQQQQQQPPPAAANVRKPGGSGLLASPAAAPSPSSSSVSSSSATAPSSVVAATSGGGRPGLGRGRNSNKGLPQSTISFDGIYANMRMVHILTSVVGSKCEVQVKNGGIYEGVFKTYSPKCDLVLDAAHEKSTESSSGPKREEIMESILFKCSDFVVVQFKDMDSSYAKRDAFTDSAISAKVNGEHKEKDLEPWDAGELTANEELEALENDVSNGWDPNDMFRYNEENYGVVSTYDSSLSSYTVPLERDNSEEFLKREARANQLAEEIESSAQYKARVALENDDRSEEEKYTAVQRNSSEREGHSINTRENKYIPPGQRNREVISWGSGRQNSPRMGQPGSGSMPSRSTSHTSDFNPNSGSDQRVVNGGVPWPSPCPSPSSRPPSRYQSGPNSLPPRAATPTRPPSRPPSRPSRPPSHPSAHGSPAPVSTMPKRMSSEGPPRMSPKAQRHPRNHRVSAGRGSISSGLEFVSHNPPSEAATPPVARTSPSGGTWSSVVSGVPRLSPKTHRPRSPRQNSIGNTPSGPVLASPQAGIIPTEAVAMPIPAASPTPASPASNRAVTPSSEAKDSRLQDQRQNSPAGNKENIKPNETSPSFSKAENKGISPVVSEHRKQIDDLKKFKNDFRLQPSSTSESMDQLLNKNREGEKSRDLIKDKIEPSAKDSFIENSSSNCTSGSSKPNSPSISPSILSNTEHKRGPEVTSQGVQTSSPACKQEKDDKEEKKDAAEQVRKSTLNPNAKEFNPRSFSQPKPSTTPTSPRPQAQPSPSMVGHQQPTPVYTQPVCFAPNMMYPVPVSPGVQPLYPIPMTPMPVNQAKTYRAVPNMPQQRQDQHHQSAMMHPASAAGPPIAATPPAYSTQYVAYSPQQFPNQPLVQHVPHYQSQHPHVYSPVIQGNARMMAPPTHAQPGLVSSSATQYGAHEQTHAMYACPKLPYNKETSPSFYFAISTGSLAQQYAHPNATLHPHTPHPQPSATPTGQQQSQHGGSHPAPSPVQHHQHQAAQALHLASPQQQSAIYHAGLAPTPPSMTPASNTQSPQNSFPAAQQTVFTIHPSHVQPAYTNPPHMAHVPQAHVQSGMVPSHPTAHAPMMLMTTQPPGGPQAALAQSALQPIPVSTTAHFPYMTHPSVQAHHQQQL
row,SMILES,Potency
1,Cc1ccc(COc2ccsc2C(=O)NN)cc1,inactive
2,c1ccc(Nc2scc(-c3ccccc3)[n+]2Cc2ccco2)cc1,inactive
3,O=[N+]([O-])c1cc(C(F)(F)F)cc([N+](=O)[O-])c1NCCN=C(S)Nc1ccc(Cl)c(Cl)c1,39.8 µM (active)
4,COc1ccc(C(=O)OCC(=O)c2c[nH]c3ccccc23)c(OC)c1,inactive
5,Cc1ccc(S(=O)(=O)N(CC(O)Cn2c3ccccc3c3ccccc32)c2cccc(C(=O)NCCO)c2)cc1 (stereo not given),35.5 µM (active)
6,Cc1c(N=C2C=C(Br)C(=O)C(Br)=C2)c(=O)n(-c2ccccc2)n1C,inactive
7,CCCc1nc2c3ccccc3ccn2c1Cc1ccccc1,22.4 µM (active)
8,CC1(C)Nc2ccccc2C(=O)N1c1ccc(Br)cc1,inactive
9,O=C(O)c1ccn2c(C(=O)c3ccc(Cl)cc3)c(-c3ccccc3)cc2c1,inactive
10,Cc1ccccc1N(CC(=O)NC(C)(C)C)C(=O)CCC(=O)Nc1nccs1,inactive
11,Cc1ccc(Nc2nc(-c3ccccc3)c(CC(=O)O)s2)cc1,inactive
12,CCC[C@@H](CN[C@@H](CNC)[C@H](C)CC)NCC1CCC(C(C)(C)C)CC1 (stereo not given in full),35.5 µM (active)
13,Cc1ccc2nc(N3CC(C)OC(C)C3)nc(-c3ccccc3)c2c1 (stereo not given),inactive
14,COC(=O)C1=CN(Cc2cccs2)C=C(C(=O)OC)C1c1cccc(O)c1,inactive
15,COc1ccc(C(=O)NNC(=O)c2ccc3ccccc3n2)cc1,17.8 µM (active)
16,COCC(C)NC(=O)c1cnn2c(C(F)F)cc(-c3ccccc3)nc12 (stereo not given),inactive
17,Brc1cccc(CSc2nnc(-c3ccncc3)o2)c1,inactive
18,COc1ccc(NC(=O)c2cc3ccccc3cc2O)cc1,inactive
19,O=[N+]([O-])c1ccc(-c2nc(-c3ccncc3)no2)cc1,inactive
20,C[C@H]1CN([C@@H](C)CO)C(=O)Cc2cc(NC(=O)CCC(F)(F)F)ccc2O[C@H]1CN(C)Cc1ccc(-c2ccccc2)cc1,35.5 µM (active)
21,O=C(Nc1cccc(C(F)(F)F)c1)C1CC(=O)N(Cc2ccco2)C1 (stereo not given),inactive
22,Nc1nc(O)cc(N=Nc2ccc(O)cc2)n1,17.8 µM (active)
23,COc1ccccc1NC(=O)c1ccc(-n2ccnc2)c([N+](=O)[O-])c1,inactive
24,O=C(CCl)N1CCN(S(=O)(=O)c2ccc3c(c2)CCC3)CC1,8.91 µM (active)
25,Oc1ccc(CN2CCc3ccccc3C2)c2cccnc12,7.94 µM (active)

row,SMILES,Potency
1,N#Cc1c(N2CCCCC2)nc(N)c2c(N)nc3c(c12)CC(CCl)O3 (stereo not given),inactive
2,Cc1cccc(/C=N/c2sc3c(c2C#N)CCN(Cc2ccccc2)C3)c1O,inactive
3,NC(=O)c1cc(-c2ccccc2)nc2ccc(Br)cc12,inactive
4,O=C(NCc1cccnc1)/C(=C/c1ccc(-c2ccc(Cl)cc2)o1)S(=O)(=O)c1ccccc1,35.5 µM (active)
5,CC1(C)OC(=O)C(/C=N\Nc2c(Cl)cc(Cl)cc2Cl)=C(O)O1,inactive
6,CC(C)(C)C(=O)/C=c1\s/c(=C\c2ccc(-c3ccc([N+](=O)[O-])cc3)o2)c(=O)n1CC(=O)NC(N)=O,inactive
7,Cc1ccsc1C(=O)Nc1ccc(O)c(-c2nc3ccccc3s2)c1,inactive
8,CC1Cc2ccccc2N1CC(=O)NC(=O)NC1CCCC1 (stereo not given),inactive
9,CC/C(=C\C1CCCCC1)C(NP(=O)(c1ccccc1)c1ccccc1)c1ccccc1 (stereo not given),35.5 µM (active)
10,COc1cc(/C=C(\C#N)C(=O)Nc2cc(C(F)(F)F)ccc2Cl)ccc1OCC(=O)Nc1cccc(C(F)(F)F)c1,inactive
11,CC1CN(CCOCCSc2ccc(Cl)cc2)CC(C)O1 (stereo not given),inactive
12,O=C(c1coc(=O)c(Br)c1)N1CCC(C(O)(c2ccccc2)c2ccccc2)CC1,inactive
13,CCCn1c(N)c(C(=O)CSc2nc3ccccc3s2)c(=O)[nH]c1=O,inactive
14,O=C(O)c1cc(N/N=C/c2cccc3ccccc23)ccc1Cl,inactive
15,NC(=O)c1cc(S(=O)(=O)N2CCCCC2)cs1,inactive
16,O=c1oc2cc(O)ccc2cc1-c1ccccc1,inactive
17,COCc1cc(C)nc2oc(C(=O)c3ccccc3)c(N)c12,inactive
18,CC(C)=CCc1c2c(c3occ(-c4ccc(O)cc4)c(=O)c3c1O)C=CC(C)(C)O2,25.1 µM (active)
19,Oc1ccc(C[C@H]2CNCCN2CCc2cc(C(F)(F)F)cc(C(F)(F)F)c2)cc1,31.6 µM (active)
20,CN1CCN(S(=O)(=O)c2ccc(NC(=O)COc3ccccc3)cc2)CC1,inactive
21,COc1ccc2sc(-c3ccc(N(C)C)cc3)c(C#CC(C)(C)O)c2c1,inactive
22,COc1ccc(OC)c(/C=N\NC(=O)c2cc3c(ccc4ccccc43)o2)c1,inactive
23,CC(=O)NCCNc1nc2c(-c3cccc(C(F)(F)F)c3)nnn2c2ccccc12,inactive
24,CN(C(=O)COC(=O)c1nnc(O)c2ccccc12)c1ccccc1,inactive
25,Cc1ccc2nc3c(cc(C(=O)NCC4CCCO4)c(=N)n3C(C)C)c(=O)n2c1 (stereo not given),inactive

row,SMILES,Potency
1,Oc1nc2ccccc2nc1/C=C/c1ccc(Cl)cc1,inactive
2,COc1ccc(Nc2nc(N)c([N+](=O)[O-])c(NC3CCCCC3)n2)cc1,31.6 µM (active)
3,COc1ccc(C(CCN(Cc2ccc(OC)c(OC)c2)C(=O)CCl)c2ccccc2)cc1 (stereo not given),31.6 µM (active)
4,Nc1cccc2c1C(=O)N(C(=O)c1ccco1)C2=O,inactive
5,Oc1ncc(I)cc1I,inactive
6,COc1ccc(-c2cn3nc4c(nc3n2)CCCC4)cc1,inactive
7,c1ccc(CNc2nc(NCCOc3ccccc3)c3sccc3n2)cc1,22.4 µM (active)
8,COC(=O)c1ccc(COc2ccccc2OC)o1,inactive
9,CC(C)CC(N)c1csc(Nc2cc(Oc3ccccc3)ncn2)n1 (stereo not given),39.8 µM (active)
10,CCN=C(S)NCc1ccc2[nH]c(C)cc2c1,inactive
11,COc1cc2c(cc1N/C=C(\C#N)c1nc(-c3ccccc3)cs1)oc1ccccc12,inactive
12,Cn1c(=O)c2nc(NCc3ccccc3)cnc2n(C)c1=O,inactive
13,Cn1c(CNc2ccccc2O)nc2ccccc21,inactive
14,CN(Cc1ccccc1F)Cc1cc(=O)oc2cc(O)c(Cl)cc12,inactive
15,CCn1c(=O)cc(OCC(=O)N2CCN(c3ccc(C)cc3)C(C)C2)c2ccccc21 (stereo not given),28.2 µM (active)
16,O=c1c(Cl)c(Cl)cnn1Cc1ccc(F)cc1,39.8 µM (active)
17,COc1cccc(-n2cnnc2SCC(=O)NC2CC2)c1,inactive
18,CC(=O)c1cccc(NC(=O)/C=C/c2ccc([N+](=O)[O-])s2)c1,5.97 µM (active)
19,COc1cccc2c1C(=O)c1c(O)c3c(c(O)c1C2=O)CC(O)(C(C)=NNC(=O)c1ccc(Cl)c(Cl)c1)CC3OC1CC(N)C(O)C(C)O1 (stereo not given),2.67 µM (active)
20,COc1ccccc1CCn1cnc(Cc2ccccc2)c1C(C)C,39.8 µM (active)
21,CN(C)CCCNc1cc(C(C)(C)C)nc2c(-c3ccc(Cl)cc3)cnn12,39.8 µM (active)
22,CN1CCc2c(sc3c2C(=O)NC(c2ccc(-c4cccc(Cl)c4)o2)N3)C1 (stereo not given),inactive
23,COCCN(CC(=O)NC1CCCCC1)C(=O)/C=C/C(=O)c1ccc(OC)cc1O,23.8 µM (active)
24,CC1CC(=O)Nc2ccccc2N1C(=O)COc1ccccc1C(N)=O (stereo not given),inactive
25,CCCCc1ccc(/C(C)=N/Nc2cc(N3CCOCC3)nc(C)n2)cc1,inactive

row,SMILES,Potency
1,Cc1ccc(CSc2nnc([C@@H]3CCCN3C(=O)OC(C)(C)C)o2)cc1,inactive
2,CC(NCc1cccc(OCc2ccccc2)c1)C(O)c1ccccc1 (stereo not given),25.1 µM (active)
3,O=C(OCCN1C(=O)c2cccc3c(N4CCOCC4)ccc(c23)C1=O)c1cccc(Cl)c1,inactive
4,COc1cccc(/C=C/c2nc(C#N)c(NCC(C)C)o2)c1,inactive
5,CC(C)c1ccc2[nH]c(O)c(N=NC(=O)c3cccc(S(=O)(=O)Nc4cccc(Cl)c4)c3)c2c1,1.41 µM (active)
6,COc1ccc2[nH]c(SCC(=O)NC(C)c3ccccc3)nc2c1 (stereo not given),inactive
7,COc1cccc(-c2cnc3c(NC(C)=O)cc(-c4cccc(NS(C)(=O)=O)c4)cn23)c1,28.2 µM (active)
8,CCCCN(C)C1=CC2=CC(=C(C#N)C#N)CCC2CC1 (stereo not given),inactive
9,O=[N+]([O-])c1ccc(-c2nc(NCC3CCCO3)c3ccccc3n2)cc1 (stereo not given),inactive
10,Cc1cccc(N=Nc2c(O)[nH]c3ccc(F)cc23)c1,inactive
11,COc1ccc(CC(=O)N2CCN(c3ccccc3)CC2)cc1,inactive
12,CCN(CC)c1ccc2cc(-c3nnc(-c4cccc(Cl)c4)o3)c(=O)oc2c1,inactive
13,COC(=O)/C=C/c1sc2nc(C)cc(C)c2c1/N=C/N(C)C,inactive
14,C=C(C)CN=C(S)NN=C1c2ccccc2-c2ccccc21,inactive
15,COCCNC(=O)c1c(N)n(CCCn2ccnc2)c2nc3ccccc3nc12,inactive
16,COc1ccccc1N1C(=O)C2C(C(=O)c3ccccc3)=NN(c3ccccc3OC)C2C1=O (stereo not given),inactive
17,Cc1ccc2nc3c(cc2c1)c(NC(=O)c1ccco1)nn3CC(C)C,inactive
18,COc1ccc(C2Nc3cc(OC)ccc3-n3cccc32)cc1 (stereo not given),inactive
19,COC(=O)c1c(C)oc2ccc(N(C(=O)Oc3ccccc3)S(=O)(=O)c3ccc(Cl)c([N+](=O)[O-])c3)cc12,35.5 µM (active)
20,COc1ccc(/C=C/c2nc(C#N)c(N3CCCCC3)o2)cc1OC,inactive
21,O=C(NCCN1CCOCC1)c1cc2c(=O)n3ccccc3nc2n1Cc1ccccc1,inactive
22,CCN(CC)c1ccc2cc(C(=O)NNC(=O)c3ccc(S(=O)(=O)N4CCCCC4)cc3)c(=O)oc2c1,inactive
23,CCNC(=S)N1CCN(CCNC=C2C(=O)CC(C)(C)CC2=O)CC1,inactive
24,CC(C)Oc1ccc(C(CCNCc2ccc(O)cc2)c2ccccc2)cc1 (stereo not given),39.8 µM (active)
25,Cc1cc(C)c2oc(C(=O)N3CCN(C)CC3)cc(=O)c2c1,inactive
